This note sets out measurements from PubChem BioAssay (NCI).

Several values for one entry are separate records, joined by “and”; a condition that tells them apart may be missing. Equal entries are not always repeated. About 83,000 compounds went through this panel and 20% of them were active in at least one assay; those are over-represented in the sample as a whole.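 Single-dose data. Exposure time 48 hours. Values below 10 considered active.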 Activity calls are given as the source filed them.

The subject of the test is HL-60(TB) leukemia. Put plainly: NCI-60 one-dose screen, 48 h (100 = growth as untreated, 0 = no growth, -100 = all killed). As to conditions: 10 µM unless noted.
Consider `CCCCNC(=O)Oc1ccc(/C(=C(\C)c2ccc(OC)cc2)c2ccc(OCCN3CCCCC3)cc2)cc1`, for which the growth is 34.6% (inactive). For `CC(O)c1nc2c(c(=O)n(C)c(=O)n2C)n1C` (configuration not stated), the growth is 100% (inactive). The result for `N#CC1(Nc2ccc3c4c(cccc24)CC3)CCCCC1` reads 72.2% (inactive); that for `O=C(Nc1ccc(Cl)cc1)c1cc2ccccc2cc1O`, -8.5% (active) and -29.4% (active). Take `OCC1C2C=CC(C2)C1CO` (configuration not stated): the growth is 87.5% (inactive). With `Fc1cc2c(cc1Cl)N(c1ncnc3ccc(-c4ccc5n[nH]nc5c4)cc13)CC2` the figure was 69.3% (inactive); with `COC(=O)[C@H]1[C@H](OC)[C@@H](OC(=O)/C=C/c2ccncc2)CC2CN3CCc4c([nH]c5cc(OC)ccc45)[C@@H]3C[C@@H]21` (some centres not stated), 28.6% (inactive); with `C[C@H](c1nc2ccc(N)cc2[nH]1)[C@H]1CC[C@H]2[C@@H]3CCC4=CC(=O)CC[C@]4(C)[C@H]3CC[C@]12C`, -50.2% (active). The result for `COc1ccc2nc3cc(Cl)ccc3c(N)c2c1` reads -71.6% (active); that for `N#CC1=C(N)Oc2c(sc3c(Br)cccc23)C1c1ccc(Cl)cc1` (configuration not stated), -7.34% (active); that for `COc1ccc(C2=NN(C(=O)c3cc(OC)c(OC)c(OC)c3)C(c3ccc(Cl)cc3)C2)cc1OC` (configuration not stated), -54% (active). The result for `O=C1c2ccccc2-c2c1c1c(=O)[nH]c3ccccc3c1n2Cc1ccccc1` reads 73.9% (inactive). Take `CN1CCN(Cc2occc(=O)c2O)CCN(C)CCN(Cc2occc(=O)c2O)CC1`: the growth is 98.8% (inactive) and 48.1% (inactive).

For `COc1ccc(NC2=NC(C)(CO)CS2)cc1` (configuration not stated), the growth is 91.1% (inactive). With `CCCN1CCN(c2ccc3nc(-c4ccc5nc(-c6ccc(C(F)(F)F)cc6)[nH]c5c4)[nH]c3c2)CC1` the figure was -40.7% (active); with `c1ccc(-c2nc(N3CCOCC3)c3c4c(sc3n2)CCCCCC4)nc1`, 68.4% (inactive). `Nc1c(C(=O)O)[nH]c(=O)[nH]c1=O`: the growth is 81.3% (inactive).

Take `CC(=O)Nc1cccc2cc(O)ccc12`: the growth was 114% (inactive) and 76.6% (inactive) and 104% (inactive). The result for `Oc1ccc(CN(Cc2ccc(C(F)(F)F)cc2)Cc2ccc(O)c3ncccc23)c2cccnc12` reads -11% (active); that for `O=C1C=Cc2ncccc2C1=O`, 57.7% (inactive); that for `COc1cc(CN(CCC(O)N2CCCC2=O)Cc2ccc3c(c2)OCO3)cc(OC)c1OC` (configuration not stated), 90.6% (inactive). With `Cc1ccc(N2C(=O)c3cccc4c(N)c(S(=O)(=O)O)cc(c34)C2=O)cc1` the figure was 88.8% (inactive); with `OB(O)c1cccc(-c2nc3ccc4[nH]ncc4c3c3c2CCCC3)c1`, 32.6% (inactive); with `CCCCCCCCCCCCCCCCC(Br)C(=O)O` (configuration not stated), 111% (inactive). With `CCCCCCC1N=C(N)N=C(N)N1c1cccc(Cl)c1` (configuration not stated) the figure was 44.3% (inactive); with `CN1CCN(C(=O)[C@]2(C)CC[C@]3(C)CC[C@]4(C)C(=CC(=O)[C@@H]5[C@@]6(C)CCC(=O)NC(C)(C)[C@@H]6CC[C@]54C)[C@@H]3C2)CC1`, 95.7% (inactive); with `Clc1cc(Cl)cc(-c2ccc(-c3ccc(/C=N/NC4=NCCN4)cc3)s2)c1`, 19.6% (inactive).

For `CC(C)=NNc1ccc([N+](=O)[O-])cc1[N+](=O)[O-]`, the growth was 57.5% (inactive). Turning to `CCc1nc2c(=O)[nH]cnc2o1`, the growth is 106% (inactive).

On to `COc1ccc(CC(C#N)c2cc3ccccc3[nH]2)cc1` (configuration not stated), for which the growth is 97.5% (inactive).

For `COC(=O)[C@@H](CCCCNC(=O)[C@]12CCC(C)(C)C[C@@H]1C1=CC[C@@H]3[C@@]4(C)C/C(=C/c5ccco5)C(=O)C(C)(C)[C@@H]4CC[C@@]3(C)[C@]1(C)CC2)NC(=O)[C@]12CCC(C)(C)C[C@@H]1C1=CC[C@@H]3[C@@]4(C)C/C(=C/c5ccco5)C(=O)C(C)(C)[C@@H]4CC[C@@]3(C)[C@]1(C)CC2`, the growth was 114% (inactive).

Consider `OC(CNC1CCCC1)Cn1c2ccccc2c2ccccc21` (configuration not stated), for which the growth is -47.3% (active). With `COc1ccc(OC)c(-c2c(C#N)c(-c3cccs3)nc3c2c(-c2ccccc2)nn3-c2ccccc2)c1` the figure was 107% (inactive); with `COc1ccc(-c2nnc(SC/C(=N\O)c3ccccc3)o2)cc1`, 86.8% (inactive); with `CCOC(=O)c1c(C)[nH]c(C)c1C=O`, 71.4% (inactive). Consider `C=CCc1c(O)c(C(=O)/C=C/c2ccc(Cl)cc2)c(OC)c2ccoc12`, for which the growth is 25.4% (inactive). With `C#CC[C@@H]1C[C@]2(C)[C@H]3CC[C@@H]4[C@H]5C(C(=C)C)CC[C@]5(C(=O)NCCCN5CCN(CCCN)CC5)CC[C@@]4(C)[C@]3(C)CC[C@H]2C(C)(C)[C@H]1OC(C)=O` (some centres not stated) the figure was -51.6% (active).
